Reference: the supplement of paper PMC11417369
± gives the standard deviation of the averaged measurements. The full ranking holds about 25,000 sequences; the median of “ln(normalized median fluorescence intensity)” is about 8.6, and the highest 2% start at about 10. What follows is part of a selection rich in the highest values, with near analogues and random picks from the rest.

Test system: PfAP2-EXP AP2 domain (GST-tagged)
Test: gcPBM binding intensity (ln(normalized median fluorescence intensity)); higher = stronger DNA binding
How it was run: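 Binding intensity values are the highest Masliner-normalised natural-log median intensity among replicate spots of either probe orientation. The binding step lasted 1 h in 1× PBS with 1% milk, 0.2 mg/ml BSA, 0.5% salmon testes DNA and 0.03% Triton X-100, using GST-tagged P. falciparum DNA-binding domains expressed in E. coli on an Agilent 4 × 180k array of primer-extended double-stranded 36-bp intergenic genomic probes plus negative controls. Alexa488 anti-GST antibody and a 488 nm scan detected bound protein.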

Sequence | gcPBM binding intensity (ln)
AAAAATATATAAAGAAAAAGAATATAATATAAAATA [GTGCAC_negctrl_site208] | 8.53 ± 0.38
TATATATATATATGTGCACACATAATAAAAAAAAAA [CACACA_site3830] | 10.32 ± 0.064
AAGGTTTTGGGTTTTAATTAATTTAATATGATTATA [XGTACX_negctrl_site147] | 8.46 ± 0.59
AAAAAAAACAGACACACACACATACAAAATATATAT [CACACA_site1449] | 8.73 ± 0.47
TACATACACAGACACACACACATATATATATATATA [CACACA_site3557] | 10.2 ± 0.2
TTTTTTTTTTTTTTTTTTAAACACCTCAAAAAAAAA [CACACA_negctrl_site807] | 8.04 ± 0.36
AAAAAAGAAAAAAAGTGTACAATATTTATTACATAT [XGTACX_site2277] | 8.08 ± 0.028
TATAGGTATATATTATGTACTTATAATTATATAGAT [XGTACX_site1912] | 8.52 ± 0.35
TTTAAAAATTTGATCAAACACACGTTGCATAAATTA [CACACA_site3945] | 8.87 ± 0.47
AAATTAAATGTAAGCACACATAAATTATACGCATAT [CACACA_site3335] | 8.6 ± 0.38
AAAAAAAAAAAAAATACACACATATATAAATAAATA [CACACA_site6459] | 8.31 ± 0.45
TGAACTTACTTGGACATACACACATATATATATATA [CACACA_site2977] | 10.2 ± 0.27
ATATTAAACAAACACACACACATATATATATATATA [CACACA_site3383] | 10.2 ± 0.26
TACAAAAAAATAAAAAAAATTAAATAAATAAATATA [CACACA_negctrl_site45] | 8.17 ± 0.37
AATAAAATACAAAAATGTACAAATATAATATACATA [XGTACX_site279] | 8.34 ± 0.28
CACCCCCACAGACACACACACACACCCACATATATA [CACACA_site365] | 9.27 ± 0.39
TATTTAATTACATGAACACACATTATGTATTTTTAA [CACACA_site2962] | 8.3 ± 0.3
ACAATTGAAGAAATACGTACATAAAGAAAAACTAGT [XGTACX_site820] | 9.16 ± 0.51
AAATGGAGTTAATATTGTACATATATATATATATAT [XGTACX_site5452] | 10.3 ± 0.18

Sequence | gcPBM binding intensity (ln)
ATATATATATATATTTGTACAGATTTATATTATAAT [XGTACX_site7612] | 9.96 ± 0.23
CATATAAATAAATATACATGCATACATACATATATA [TGCATGCA_site713] | 8.51 ± 0.23
AAAAATTTTATATTCACACACATATTTATATTTATA [CACACA_site6439] | 8.25 ± 0.27
TAAAATATAATAAAATGTACACGCATGCAATAGAAT [XGTACX_site7434] | 9.99 ± 0.47
GTATATATATATATATATATATATTTTTATTTATTT [CACACA_negctrl_site589] | 8.65 ± 0.18
CAAGAAAAGAAACACACACACATATATATATATATA [CACACA_site3881] | 10.1 ± 0.26
TATAAATATACACCCACACACATATATATATATATA [CACACA_site3745] | 10.2 ± 0.4
TAAAAATATAGGTATACACACATATAAATATAAATA [CACACA_site7785] | 8.54 ± 0.4
GAACATACTCAAATAGCACACACATAAATAAAAATG [CACACA_site9283] | 8.89 ± 0.56
ACACATATATATTATTATTATATAATATATATATAT [CACACA_negctrl_site1545] | 9.21 ± 0.15
CATATTCCCCCCCACACACACACACGCATACATACC [CACACA_site7148] | 11.1 ± 0.19
AAAGGAAAAGTTGACTGTACATAAGTAAAAAATAAT [XGTACX_site788] | 9.15 ± 0.42
TAATTTTTTTTAATAACACACATATAAATATAAATA [CACACA_site6521] | 8.17 ± 0.45
GTAATCCACAAACACACACACATACACATATATATA [CACACA_site2728] | 8.78 ± 0.34
TATCATTTATATATGTGTACTTATTTATTTATTTAT [XGTACX_site7961] | 8.82 ± 0.45
TATATATATATATATTGTACATTTTTTTTTTTTTTT [XGTACX_site7891] | 10.1 ± 0.23
AATATATACATATATTGTACATATAGTTTCTTGCAT [XGTACX_site7871] | 8.61 ± 0.33
TACATTTAAAAAAAAACACACATATTTATATTTATA [CACACA_site7236] | 8.01 ± 0.49
ATTTTTAATCATTTACAACCTAGTGATTATACAAAT [CACACA_negctrl_site1089] | 8.51 ± 0.35

Sequence | gcPBM binding intensity (ln)
AAGACAAAACAAAGAAGTACATATATATATATATAT [XGTACX_site4067] | 10.3 ± 0.4
AATTGCATAATATATTCACACATTTTTAAGTGATAC [CACACA_site5679] | 8.38 ± 0.35
TCTTAAGGAAAAGAGTGTACAGAAATTTTTATTAAC [XGTACX_site6139] | 8.67 ± 0.48
AATAATATACCTCTTGTGCACATATTAAAAGTTCAT [GTGCAC_site9536] | 8.97 ± 0.22
AAAAATAAAAGGTGTGCACACAAAAATATATATATA [CACACA_site8507] | 9.74
TTTTTATTTGGTTGTGTACACATATATATATATATA [CACACA_site5844] | 10.2 ± 0.3
TATAAAAAAAACGAAAAAAAAAAAAAAAATACAGGA [TGCATGCA_negctrl_site585] | 8.54 ± 0.61
TTAATAAAAGCCCATGCACACCTTAGAAAGTTTTAT [CACACA_site8003] | 8.43 ± 0.45
ATAAAAAAAAAAAAAAGTACACATATAAAAGTATTG [XGTACX_site8265] | 8.42 ± 0.41
ATATATATATATTTATGTACATATTATTTATTCTTT [XGTACX_site6567] | 9.94 ± 0.17
ATTATGTGCCAATACACACACACATATATATATATA [CACACA_site468] | 9.91 ± 0.44
AAAAATATTATAAGCACACATATATATATATATATA [CACACA_site2458] | 10.3 ± 0.28
ATAAAAAAAAATAGCACACATAAATATATTATATAT [CACACA_site767] | 8.66 ± 0.35
ATTTTTTATGAAAATAAACACACGATTTATTATATA [CACACA_site1312] | 8.14 ± 0.33
TATATATATATATATAGTACATATTTATATATGAAA [XGTACX_site8488] | 10.1 ± 0.36
TGATAATTTCATTTTGCATGTGACAATACAAGATGT [TGCATGCA_site203] | 8.59 ± 0.18
AAAACAGACAAACACACACACACATATATATATATA [CACACA_site3393] | 10.1 ± 0.49
TCCCTAGTATACCTTAGTACATATATTATTTTGCAC [XGTACX_site2174] | 8.98 ± 0.11
